One assay deals with RARg:RXRa (NR concentration 270 nM, RXRa partner concentration 90 nM). Put plainly: PBM binding z-score (relative to random genomic background probes); higher = stronger binding; sequences stand for … in GC…GCGATTGACAGCGTAGAATGAAGG
The gist of the method:
(§1)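 Custom Agilent 4×180K protein-binding microarrays carried double-stranded probes, each with a 34-nt variable region. These regions held direct-repeat seeds, single-nucleotide variants, half-site ablations and random human genomic background sequences. Ligand-free nuclear receptor dimers were incubated on the arrays for 1 h, antibodies against each partner (one per run) detected binding, and scanned fluorescence was regression-normalized. Binding z-scores take the random background probes as reference.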
With TAGCCTAGGTCATGCGGGACAGTATAGTGTCGGC, the PBM binding z-score stood at 3.95.

For CCTCGGAGGACAACAGGAGGTCATAGCTGCCAGA, the PBM binding z-score was found to be 3.93.

Sequence CGCACTAGGTCATCCAGGACAGTGAATACATTGA yielded a PBM binding z-score of 3.99.

TAGCCTAGGTCGTTCAGGGGCCAGTATAGAAAGC displayed a PBM binding z-score of 3.43.

In turn, CTATGTAGGTCAAGGGGGTCATTCAGTTTGAAAG came in with a PBM binding z-score of 7.26.

For the sequence ATATGTAGGTTATCTGGGGTCATTCAGACTAGGC, the PBM binding z-score stood at 4.51.

In turn, TCTCGGAGGACACAAAGGTCAGAGCTTTCCAGAG displayed a PBM binding z-score of 4.8.

CGTCCAAGGTCGAAGGTCAGTGAAGAGATGACGG returned a PBM binding z-score of 4.83.

The sequence TAGCCTAGGTCATTCAGGGGCCACTATAGAAAGC gave a PBM binding z-score of 6.46.

AGTCAAAGTTCAGGACGACGTAACGTAAAGCACG showed a PBM binding z-score of 3.78.

The sequence CCTAGTGGGCCAAGGTCATTGATCAGTCAAAGCA came in with a PBM binding z-score of 3.74.

Regarding AGAATGAGGTTAAACGTAGATCAGGGAAGAAAGT, the PBM binding z-score is 2.9.

On to CCTAGTTGGTCAAGGTCACATACGCTATAGGTAC, for which the PBM binding z-score was determined as 4.18.

TTACCAAGGTCAAGGTCGTTGATCCCTCTGTAGA displayed a PBM binding z-score of 6.48.

CCTTACGGGTCAAGGTTATAGCCCGGGTGGTACG showed a PBM binding z-score of 5.05.

TCTGCTAGGTCATCGATGGTCAGCTAATCTGCTA came in with a PBM binding z-score of 3.79.

Sequence CTATGTGGGTTAAGGGGGTCATTCAGTTTGAAAG showed a PBM binding z-score of 5.36.

The subject of the next assay is RARg homodimer (NR concentration 270 nM). The description is as above. In short, it runs like this:
as §1
ATATGTAGGTTACATCCGGGTCATCCAGGCTATG returned a PBM binding z-score of 2.1.

Take TCTGCTAGGTCAACGATGGTCAGTTAATCTGCTA: the PBM binding z-score turned out to be 4.95.

CGTCCAAGGTCACGGTCAGTGAAAGAGACTCGAA came in with a PBM binding z-score of 8.03.

CCAGACAGGTGAGAAGGTAACTCAGCCTCGATTA displayed a PBM binding z-score of 0.652.

In turn, GATACAGGGTCGGCTAGAGGCCAGAGTATGGAAA had a PBM binding z-score of 1.5.

CCTAGTTGTTCAGGAGGTCACACACCGGATATGA returned a PBM binding z-score of 4.35.

Consider TCGAGTAGGTCACGGGGGCATTCAGGGATGAAGA, for which the PBM binding z-score amounted to 6.69.

For AGAATGAGGTTAAGTTCAGGGAAACAGAATACAT, the PBM binding z-score is 2.98.

Sequence CCTACTGGGCCAAAAAGGTCATTGATGCCGATAA gave a PBM binding z-score of 4.42.

Regarding AATACAGGGTCACGAGGCCAGAGTAGGTACGAAT, the PBM binding z-score was determined as 5.99.

CCTTACGGGTAACGAGGTTATAGCACGACGAGCG had a PBM binding z-score of 0.837.

Consider CCTACTGGGCCAAAAAGTTCATTGATGCCGATAA, for which the PBM binding z-score was 1.8.

Sequence AGAATGAGGTCAAGATCAGGGAAACAGAATACAT showed a PBM binding z-score of 6.24.

In turn, CTATGTAGGTTAGGGGGGTCATTCAGTTTGAAAG gave a PBM binding z-score of 4.91.

TGTCAATGTTCAAAGGTAACGTAAGTATCCACAC: the PBM binding z-score is 0.759.

Turning to CGTCCAAAGTCAAAGGTCAGTGAAGAGATGACGG, the PBM binding z-score is 5.

In turn, ATATGTAGGTTAGCTGAGGTCATTCAGACTAGGC registered a PBM binding z-score of 3.72.

In turn, TCTAGTTGGTCACGGAGGTCCCACACGACGGGTA registered a PBM binding z-score of 1.61.

CGAACTAGGTCGAGGACAGTGAATCTCCGCACGC yielded a PBM binding z-score of 1.36.

As for CAAACTAGGTCACCGAAAGGTCAAAGTCCGCATG, the PBM binding z-score was found to be 8.27.

CCTGCTAGGTCATGGTCAGCGAATCTACAGTATG gave a PBM binding z-score of 4.93.

CGTCCAAGGTCAAGGTCAATGAAAGAGACTCGAA registered a PBM binding z-score of 7.87.

The sequence TAGCCTAGGTCATGCGGGACAGTATAGTGTCGGC yielded a PBM binding z-score of 4.49.

As to CCTCGGAGGACAACAGGAGGTCATAGCTGCCAGA, the PBM binding z-score was found to be 3.78.

As for CGCACTAGGTCATCCAGGACAGTGAATACATTGA, the PBM binding z-score amounted to 4.51.

TAGCCTAGGTCGTTCAGGGGCCAGTATAGAAAGC showed a PBM binding z-score of 1.27.

Sequence CTATGTAGGTCAAGGGGGTCATTCAGTTTGAAAG displayed a PBM binding z-score of 6.93.

ATATGTAGGTTATCTGGGGTCATTCAGACTAGGC had a PBM binding z-score of 3.58.

For the sequence TCTCGGAGGACACAAAGGTCAGAGCTTTCCAGAG, the PBM binding z-score was 5.32.

For CGTCCAAGGTCGAAGGTCAGTGAAGAGATGACGG, the PBM binding z-score was determined as 4.64.

Sequence TAGCCTAGGTCATTCAGGGGCCACTATAGAAAGC showed a PBM binding z-score of 4.76.

AGTCAAAGTTCAGGACGACGTAACGTAAAGCACG registered a PBM binding z-score of 4.45.

CCTAGTGGGCCAAGGTCATTGATCAGTCAAAGCA came in with a PBM binding z-score of 3.3.

AGAATGAGGTTAAACGTAGATCAGGGAAGAAAGT: the PBM binding z-score is 1.54.

In turn, CCTAGTTGGTCAAGGTCACATACGCTATAGGTAC yielded a PBM binding z-score of 4.37.

On to TTACCAAGGTCAAGGTCGTTGATCCCTCTGTAGA, for which the PBM binding z-score was 6.91.

Sequence CCTTACGGGTCAAGGTTATAGCCCGGGTGGTACG registered a PBM binding z-score of 5.24.

TCTGCTAGGTCATCGATGGTCAGCTAATCTGCTA came in with a PBM binding z-score of 4.88.

In turn, CTATGTGGGTTAAGGGGGTCATTCAGTTTGAAAG came in with a PBM binding z-score of 4.42.

The test system of another assay is RXRa DBDmut IVT, anti-RXR (DBD mutation: RXRa K156A/R161A, NR concentration 90 nM). The description is as above. In short, it runs like this: as §1
The sequence ATATGTAGGTTACATCCGGGTCATCCAGGCTATG yielded a PBM binding z-score of 0.681.

On to TCTGCTAGGTCAACGATGGTCAGTTAATCTGCTA, for which the PBM binding z-score was determined as 0.834.

Sequence CGTCCAAGGTCACGGTCAGTGAAAGAGACTCGAA had a PBM binding z-score of 4.12.

CCAGACAGGTGAGAAGGTAACTCAGCCTCGATTA displayed a PBM binding z-score of 0.16.

Take GATACAGGGTCGGCTAGAGGCCAGAGTATGGAAA: the PBM binding z-score is -0.0719.

The sequence CCTAGTTGTTCAGGAGGTCACACACCGGATATGA registered a PBM binding z-score of 1.15.

In the case of TCGAGTAGGTCACGGGGGCATTCAGGGATGAAGA, the PBM binding z-score was found to be 2.23.

AGAATGAGGTTAAGTTCAGGGAAACAGAATACAT gave a PBM binding z-score of 2.38.

In the case of CCTACTGGGCCAAAAAGGTCATTGATGCCGATAA, the PBM binding z-score worked out at 0.661.

In the case of AATACAGGGTCACGAGGCCAGAGTAGGTACGAAT, the PBM binding z-score worked out at 2.95.

For the sequence CCTTACGGGTAACGAGGTTATAGCACGACGAGCG, the PBM binding z-score is -0.598.

In the case of CCTACTGGGCCAAAAAGTTCATTGATGCCGATAA, the PBM binding z-score amounted to 1.51.

Sequence AGAATGAGGTCAAGATCAGGGAAACAGAATACAT yielded a PBM binding z-score of 4.15.

CTATGTAGGTTAGGGGGGTCATTCAGTTTGAAAG displayed a PBM binding z-score of 3.23.

Take TGTCAATGTTCAAAGGTAACGTAAGTATCCACAC: the PBM binding z-score was -0.404.

The sequence CGTCCAAAGTCAAAGGTCAGTGAAGAGATGACGG registered a PBM binding z-score of 0.813.

As to ATATGTAGGTTAGCTGAGGTCATTCAGACTAGGC, the PBM binding z-score is 1.9.

TCTAGTTGGTCACGGAGGTCCCACACGACGGGTA: the PBM binding z-score came out at 0.484.

Turning to CGAACTAGGTCGAGGACAGTGAATCTCCGCACGC, the PBM binding z-score came to 0.54.

Turning to CAAACTAGGTCACCGAAAGGTCAAAGTCCGCATG, the PBM binding z-score was 2.98.

For the sequence CCTGCTAGGTCATGGTCAGCGAATCTACAGTATG, the PBM binding z-score came to 1.92.

In turn, CGTCCAAGGTCAAGGTCAATGAAAGAGACTCGAA returned a PBM binding z-score of 3.91.

With TAGCCTAGGTCATGCGGGACAGTATAGTGTCGGC, the PBM binding z-score worked out at 0.879.

Take CCTCGGAGGACAACAGGAGGTCATAGCTGCCAGA: the PBM binding z-score stood at 1.1.

As for CGCACTAGGTCATCCAGGACAGTGAATACATTGA, the PBM binding z-score was determined as 2.26.

Sequence TAGCCTAGGTCGTTCAGGGGCCAGTATAGAAAGC came in with a PBM binding z-score of 0.406.

For CTATGTAGGTCAAGGGGGTCATTCAGTTTGAAAG, the PBM binding z-score is 3.29.

Regarding ATATGTAGGTTATCTGGGGTCATTCAGACTAGGC, the PBM binding z-score came to 2.58.

TCTCGGAGGACACAAAGGTCAGAGCTTTCCAGAG yielded a PBM binding z-score of 0.957.

As for CGTCCAAGGTCGAAGGTCAGTGAAGAGATGACGG, the PBM binding z-score was found to be 1.82.

TAGCCTAGGTCATTCAGGGGCCACTATAGAAAGC showed a PBM binding z-score of 1.94.

Regarding AGTCAAAGTTCAGGACGACGTAACGTAAAGCACG, the PBM binding z-score is 2.93.

Regarding CCTAGTGGGCCAAGGTCATTGATCAGTCAAAGCA, the PBM binding z-score came to 1.05.

AGAATGAGGTTAAACGTAGATCAGGGAAGAAAGT showed a PBM binding z-score of 2.08.

For the sequence CCTAGTTGGTCAAGGTCACATACGCTATAGGTAC, the PBM binding z-score came to 2.21.

The sequence TTACCAAGGTCAAGGTCGTTGATCCCTCTGTAGA yielded a PBM binding z-score of 3.27.

Regarding CCTTACGGGTCAAGGTTATAGCCCGGGTGGTACG, the PBM binding z-score was -0.0321.

With TCTGCTAGGTCATCGATGGTCAGCTAATCTGCTA, the PBM binding z-score was found to be 1.53.

With CTATGTGGGTTAAGGGGGTCATTCAGTTTGAAAG, the PBM binding z-score came to 3.34.

The values are drawn from the supplement of paper PMC6555819.
